In PubChem BioAssay (NCATS):
Values joined by “and” are separate entries in the source; they are usually repeats but may differ in a detail not shown here. Equal entries are not always repeated. Inconclusive results are not listed. Active and inactive are the calls of the source. Unless noted, the call rests on the fitted dose curve; in most records, active means well fitted curve in the direction sought with a large enough effect; inconclusive means small, poorly fitted or top-dose-only effect, or another doubt; inactive means no such curve, though single readings can be large; an effect the other way counts as inactive or inconclusive.

Tests used:
[1] = AP1 Signaling Pathway (AID 357; active means well fitted curve in either direction with a large enough effect, not every such curve was filed as active; further: on the % scale 0 is the no-effect control and ±100 the full control effect)
Procedure, shortened: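 ME-180 cells with beta-lactamase reporter under AP-1 response element, stimulated with EC50 EGF; compounds tested in titration series, 5 h at 37 °C. CCF4 substrate added 2.5 h at room temperature; 460/530 nm emission ratio gave %activity and AC50.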

[2] = molecular target: 3',5'-cyclic-AMP phosphodiesterase 4B (Homo sapiens) (UniProt Q07343); experiment: qHTS Assay for Inhibitors of PDE-IV (AID 607; active means well fitted activation curve with a large enough effect in the main read-out, with a control signal flat, not every such curve was filed as active; further: % of control where 0% means no effect)
Procedure, shortened: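 Cell-based read-out of cAMP via a modified cyclic nucleotide-gated channel and membrane potential dye (535/590 nm) in HEK293 cells expressing PDE4 endogenously. Compounds tested up to 22.9 uM final; 100 uM RO 20-1724 reference.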

[3] = Stat Signaling Pathway (AID 446; active means well fitted curve in either direction with a large enough effect, not every such curve was filed as active;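 further: ME-180 cervical cancer cells given 40 pM IL-6 alongside compound; SIE-controlled beta-lactamase reporter measured as 460/530 nm FRET emission ratio; on the % scale 0 is the no-effect control and ±100 the full control effect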)
Procedure, shortened: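 Reporter line: ME-180 cervical carcinoma, SIE-beta-lactamase. Treatment: compound with 40 pM IL-6, 5 hrs, 37 C, in low-serum OPTI-MEM with 10 mM HEPES pH 7.3. Detection: 460/530 nm fluorescence.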

[4] = S16 Schwann cell viability assay (CellTiter-Glo assay) (AID 624031);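 further: cellular ATP luminescence as a viability measure; plate controls were DMSO-treated cells for no effect and cell-free wells for full effect; nearly all actives have a fitted effect of over 70% in size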
Procedure, shortened: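 This viability control uses native rat S16 Schwann cells grown in DMEM plus 10% FBS. After a 24 h compound treatment at 37 °C, CellTiter-Glo luminescence reports ATP content, scaled against DMSO-treated and cell-free wells.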

[5] = S16 Schwann cell PMP22 intronic element firefly luciferase assay (AID 624032);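 further: plate controls were DMSO for no effect and PTC124 positive control mean for full effect; nearly all actives have a fitted effect of over 30% in size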
Procedure, shortened: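 Luciferase reporter of PMP22 intronic-element expression in stably transfected S16 rat Schwann cells, read by ONE-Glo luminescence after 24 h compound exposure at 37 C. Activity scaled between DMSO (0%) and positive-control PTC124; concentration-effect curves quality-classified.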

CP203 = experiment: qHTS profiling for inhibitors of Plasmodium falciparum proliferation (AID 504749); further: nearly all actives have a fitted effect of over 60% in size; further: potency means the concentration at half of the fitted maximal effect; conditions: P. falciparum in erythrocytes, SYBR Green DNA, 72 h; series mostly up to 12.8 µM
Procedure, shortened: (§1)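 Three-day growth assay of blood-stage parasites in erythrocytes (0.3% parasitemia, 2.5% hematocrit) at 37 C, 5% CO2, quantified by SYBR Green DNA staining after overnight detergent lysis.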

CP260 = experiment: as above; conditions: P. falciparum in erythrocytes, SYBR Green DNA, 72 h; series mostly up to 12.8 µM
Procedure, shortened: as §1

CP265 = experiment: as above; conditions: P. falciparum in erythrocytes, SYBR Green DNA, 72 h; series mostly up to 12.8 µM
Procedure, shortened: as §1

CP335 = experiment: as above; conditions: P. falciparum in erythrocytes, SYBR Green DNA, 72 h; series mostly up to 12.8 µM
Procedure, shortened: as §1

DFO2036 = experiment: as above; conditions: P. falciparum in erythrocytes, SYBR Green DNA, 72 h; series mostly up to 12.8 µM
Procedure, shortened: as §1

DIV14 = experiment: as above; conditions: P. falciparum in erythrocytes, SYBR Green DNA, 72 h; series mostly up to 12.8 µM
Procedure, shortened: as §1

W2 = experiment: as above; conditions: P. falciparum in erythrocytes, SYBR Green DNA, 72 h; series mostly up to 12.8 µM
Procedure, shortened: as §1

[6] = molecular target: Cytochrome P450 3A4 (Homo sapiens) (UniProt P08684); experiment: qHTS Assay for Inhibitors and Substrates of Cytochrome P450 3A4 (AID 884); further: potency means the concentration at half of the fitted maximal effect; nearly all actives have a fitted effect of over 50% in size
Procedure, shortened: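 20 nM human CYP3A4 with 25 uM Luciferin-PPXE (at KM) in 200 mM KPO4, preincubated 10 min with compound; NADPH regeneration started a 60 min RT reaction. Luciferin detected by luminescence, normalized to 57 uM ketoconazole as full inhibition.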

[7] = molecular target: Cytochrome P450 3A4 (Homo sapiens) (UniProt P08684); experiment: qHTS Assay for Activators of Cytochrome P450 3A4 (AID 885); further: nearly all actives have a fitted effect of over 65% in size
Procedure, shortened: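 Signal was normalized against complete inhibition by 57 uM ketoconazole. The reaction used 20nM CYP3A4 with 25uM Luciferin-PPXE, 10-min compound preincubation and a 60-min NADPH-supported step at RT.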

[8] = molecular target: Cytochrome P450 2D6 (Homo sapiens) (UniProt P10635); experiment: qHTS Assay for Inhibitors and Substrates of Cytochrome P450 2D6 (AID 891); further: potency means the concentration at half of the fitted maximal effect; nearly all actives have a fitted effect of over 60% in size
Procedure, shortened: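 Human CYP2D6 (5 nM) with 30 uM Luciferin-ME EGE (at Km) in 100 mM KPO4, compound preincubated 10 min, then NADPH regeneration system for 60 min at room temperature. Luciferin read by luminescence; normalized to 1.43 uM quinidine.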

[9] = S16 Schwann cell PMP22 intronic element beta-lactamase assay (AID 624044; calls by dose curve;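 further: 0% = DMSO and -100% = potassium clavulanate positive control; nearly all actives have a fitted effect of over 15% in size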)
Procedure, shortened: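 Rat S16 Schwann cells with beta-Lac driven by a PMP22 intronic element, compound-treated 24 h at 37 °C. LiveBLAzer FRET B/G read: 460 nm normalized to potassium clavulanate vs DMSO; 535 nm FRET as viability; concentration-effect curves classified.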

[10] = NFAT Signaling Pathway (AID 444; active means well fitted curve in either direction with a large enough effect, not every such curve was filed as active;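 further: carbachol stimulus at about its EC50 of 1 µM final; on the % scale 0 is the no-effect control and ±100 the full control effect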); conditions: Jurkat NFAT-bla M1, carbachol, beta-lactamase ratio, 5 h; at 17.2 µM (top of the series) unless noted
Procedure, shortened: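 Read-out: CCF4 FRET ratio (460 nm/530 nm) after 1 h RT dye loading, used for %activity and AC50 from titration series. Cells: Jurkat NFAT-β-lactamase/M1 line, treated with compound plus 1 uM carbachol for 5 h, 37 °C.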

[11] = molecular target: Cytochrome P450 1A2 (Homo sapiens) (UniProt P05177); experiment: p450-cyp1a2 (AID 410; calls by dose curve; further: potency means the concentration at half of the fitted maximal effect;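 on activity change, negative = inhibition: -100% = full effect of reference inhibitor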)
Procedure, shortened: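 Inhibition was calculated relative to 57 uM furafylline (full inhibition). The reaction used human CYP1A2 at 20nM with Luciferin-ME at its Km, 100uM, driven by an NADPH-regenerating system for 60 min at room temperature.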

Cytochrome P450 2D6 (Homo sapiens), sequence (P10635 whole entry, looked up): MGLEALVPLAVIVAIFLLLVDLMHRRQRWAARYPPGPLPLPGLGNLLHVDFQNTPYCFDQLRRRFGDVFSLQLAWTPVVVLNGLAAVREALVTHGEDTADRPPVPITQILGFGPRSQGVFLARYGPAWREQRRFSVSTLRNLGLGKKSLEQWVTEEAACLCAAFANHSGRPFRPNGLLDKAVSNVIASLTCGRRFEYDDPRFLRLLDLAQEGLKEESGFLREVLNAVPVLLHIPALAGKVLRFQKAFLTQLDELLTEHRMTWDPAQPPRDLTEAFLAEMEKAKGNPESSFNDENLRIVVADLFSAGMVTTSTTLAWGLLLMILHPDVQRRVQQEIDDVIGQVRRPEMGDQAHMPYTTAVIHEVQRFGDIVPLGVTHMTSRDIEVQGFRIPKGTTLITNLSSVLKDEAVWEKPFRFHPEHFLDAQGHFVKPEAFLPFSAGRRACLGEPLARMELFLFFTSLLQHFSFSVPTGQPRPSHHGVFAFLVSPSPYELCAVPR
Cytochrome P450 3A4 (Homo sapiens), sequence (P08684 whole entry, looked up): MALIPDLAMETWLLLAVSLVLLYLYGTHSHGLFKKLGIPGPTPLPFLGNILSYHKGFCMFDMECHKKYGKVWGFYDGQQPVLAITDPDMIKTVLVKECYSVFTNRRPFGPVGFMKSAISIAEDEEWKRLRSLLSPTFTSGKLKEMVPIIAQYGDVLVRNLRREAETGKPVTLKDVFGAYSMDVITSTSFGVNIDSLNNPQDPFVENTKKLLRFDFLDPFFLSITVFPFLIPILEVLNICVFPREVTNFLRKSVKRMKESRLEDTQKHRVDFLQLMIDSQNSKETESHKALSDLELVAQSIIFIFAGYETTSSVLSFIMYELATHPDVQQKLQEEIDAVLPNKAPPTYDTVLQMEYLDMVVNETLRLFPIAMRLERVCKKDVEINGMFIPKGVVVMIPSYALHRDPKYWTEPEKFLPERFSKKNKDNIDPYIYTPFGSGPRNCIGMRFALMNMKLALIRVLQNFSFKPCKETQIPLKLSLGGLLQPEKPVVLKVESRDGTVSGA
Cytochrome P450 1A2 (Homo sapiens), sequence (P05177 whole entry, looked up): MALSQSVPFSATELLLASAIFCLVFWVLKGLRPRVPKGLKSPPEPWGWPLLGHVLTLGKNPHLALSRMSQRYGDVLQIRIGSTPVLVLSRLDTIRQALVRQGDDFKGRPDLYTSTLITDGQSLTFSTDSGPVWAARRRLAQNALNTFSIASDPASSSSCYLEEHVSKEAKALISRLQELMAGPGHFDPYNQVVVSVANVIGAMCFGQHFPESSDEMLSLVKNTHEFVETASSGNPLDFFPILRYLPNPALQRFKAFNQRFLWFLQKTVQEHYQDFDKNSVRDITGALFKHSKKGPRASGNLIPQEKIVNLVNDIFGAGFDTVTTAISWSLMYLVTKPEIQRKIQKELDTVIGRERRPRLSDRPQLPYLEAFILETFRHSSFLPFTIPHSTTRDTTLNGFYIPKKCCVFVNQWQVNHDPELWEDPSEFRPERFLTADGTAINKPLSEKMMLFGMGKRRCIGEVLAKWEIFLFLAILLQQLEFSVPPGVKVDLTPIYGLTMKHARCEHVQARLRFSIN
3',5'-cyclic-AMP phosphodiesterase 4B (Homo sapiens), sequence (Q07343 whole entry, looked up): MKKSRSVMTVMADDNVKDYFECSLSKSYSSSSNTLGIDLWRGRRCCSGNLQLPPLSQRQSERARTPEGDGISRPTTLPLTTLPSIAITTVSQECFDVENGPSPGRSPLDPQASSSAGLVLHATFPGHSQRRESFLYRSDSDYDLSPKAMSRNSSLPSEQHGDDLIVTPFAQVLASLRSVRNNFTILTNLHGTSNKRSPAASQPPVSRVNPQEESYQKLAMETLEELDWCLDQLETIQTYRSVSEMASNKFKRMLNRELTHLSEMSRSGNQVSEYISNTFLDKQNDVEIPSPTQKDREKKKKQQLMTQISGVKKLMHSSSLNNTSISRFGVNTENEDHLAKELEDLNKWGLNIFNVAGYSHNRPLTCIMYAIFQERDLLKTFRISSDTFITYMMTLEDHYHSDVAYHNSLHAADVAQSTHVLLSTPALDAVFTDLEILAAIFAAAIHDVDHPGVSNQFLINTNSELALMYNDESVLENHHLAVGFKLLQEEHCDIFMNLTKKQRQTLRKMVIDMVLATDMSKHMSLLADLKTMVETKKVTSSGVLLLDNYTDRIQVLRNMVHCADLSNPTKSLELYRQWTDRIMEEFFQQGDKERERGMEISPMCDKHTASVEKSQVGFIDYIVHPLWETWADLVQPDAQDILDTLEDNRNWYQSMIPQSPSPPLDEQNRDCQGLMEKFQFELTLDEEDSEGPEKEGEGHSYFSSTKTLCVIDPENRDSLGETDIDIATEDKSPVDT

C[N+]1(C)CCC[C@H]1C(=O)[O-]
inactive: outcome [1] | outcome [2]

O=C(O)COCCN1CCN([C@@H](c2ccccc2)c2ccc(Cl)cc2)CC1
inactive: outcome [1] | outcome [3] | outcome [2] | outcome [4] | Potency [5] | Potency (CP203) | Potency (CP260) | Potency (CP265) | Potency (CP335) | Potency (DFO2036) | Potency (DIV14)
active: Potency (W2) 4.55 µM

Clc1ccc([C@H](Cn2ccnc2)OCc2csc3c(Cl)cccc23)c(Cl)c1
active: Potency [6] 0.794 µM | Potency [8] 5.01 µM | Potency (CP203) 5.73 µM | Potency (DIV14) 5.1 µM | Potency (W2) 2.28 µM
inactive: outcome [1] | outcome [3] | Potency [7] | outcome [4] | Potency [9]

COc1ccc2c3c([nH]c2c1)[C@@H]1C[C@@H]2[C@@H](C[C@H](O)[C@H](OC)[C@H]2C(=O)O)CN1CC3
inactive: outcome [1] | outcome [3] | outcome [2]

CN1CCO[C@H](c2ccccc2)c2ccccc2C1
inactive: outcome [1] | outcome [4] | Potency [5] | Potency [9] | Potency (CP260)
active: Potency (W2) 2.03 µM

COc1ccc([C@@H]2CC(=O)c3c(O)cc(O[C@H]4O[C@@H](CO[C@H]5O[C@@H](C)[C@@H](O)[C@@H](O)[C@@H]5O)[C@@H](O)[C@@H](O)[C@@H]4O)cc3O2)cc1O
inactive: outcome [1] | outcome [3] | outcome [2] | Potency [5] | Potency (CP203) | Potency (CP260) | Potency (CP265) | Potency (DIV14) | Potency (W2)

CC[N+]1(C)[C@@H]2CC[C@H]1CC(OC(=O)[C@H]1CC[C@@](C(=O)OC3C[C@H]4CC[C@@H](C3)[N+]4(C)CC)(c3ccccc3)c3ccccc31)C2 (stereo partly drawn)
inactive: outcome [1] | outcome [3]

CCN1CCC[C@@H](OC(=O)C(c2ccccc2)c2ccccc2)C1
active: Potency (W2) 1.44 µM
inactive: outcome [1] | outcome [3] | Potency [7] | outcome [4] | Potency [9] | Potency (CP260)

Nc1nc(=S)c2ncn([C@H]3O[C@@H](CO)[C@@H](O)[C@@H]3O)c2[nH]1
inactive: outcome [1] | outcome [3] | outcome [2]

C[C@H](NCCC(c1ccccc1)c1ccccc1)c1ccccc1
active: Potency [8] 0.158 µM
inactive: outcome [1] | outcome [3] | Potency [7]

CC1(C)[C@@H](OC(=O)CCC(=O)O)CC[C@@]2(C)[C@H]1CC[C@@]1(C)[C@H]2C(=O)C=C2[C@H]3C[C@](C)(C(=O)O)CC[C@]3(C)CC[C@@]21C
inactive: outcome [1] | outcome [3] | outcome [2] | outcome [4] | Potency [5] | Potency [9] | Potency (CP203) | Potency (CP260) | Potency (CP265) | Potency (CP335) | Potency (DFO2036) | Potency (DIV14) | Potency (W2)

C[C@@H](CNC1CCCCC1)OC(=O)c1ccccc1
active: Potency (DIV14) 3.61 µM | Potency (W2) 2.28 µM
inactive: outcome [1] | outcome [3] | outcome [2] | outcome [4] | Potency [5] | Potency [9]

CC[C@](C)(CN(C)C)OC(=O)c1ccccc1
inactive: outcome [1] | outcome [2] | Potency [5] | Potency (CP260) | Potency (CP265)
active: Potency (W2) 2.87 µM

O=C1CN(/N=C\c2ccc([N+](=O)[O-])o2)C(=O)N1
inactive: outcome [1] | outcome [3] | outcome [2]

CC(=O)O[C@H]1C[C@H]2CC[C@@H]3[C@@H](CC[C@]4(C)[C@H](OC(C)=O)[C@H]([N+]5(C)CCCCC5)C[C@@H]34)[C@]2(C)C[C@H]1[N+]1(C)CCCCC1
inactive: outcome [1] | outcome [3] | outcome [2]

CCN(CCCCOC(=O)c1ccc(OC)c(OC)c1)[C@@H](C)Cc1ccc(OC)cc1
inactive: outcome [1] | outcome [3] | outcome [4] | Potency [5] | Potency [9]

COc1cc2nc(N3CCN(C(=O)[C@@H]4CCCO4)CC3)nc(N)c2cc1OC
inactive: outcome [1] | outcome [3] | outcome [2] | outcome [4] | Potency [5] | Potency (CP203) | Potency (CP260) | Potency (CP265) | Potency (CP335) | Potency (DFO2036) | Potency (DIV14)

Cc1onc(-c2c(F)cccc2Cl)c1C(=O)N[C@H]1C(=O)N2[C@H]1SC(C)(C)[C@H]2C(=O)O
inactive: activity change, negative = inhibition [10] -12.5% | outcome [3] | outcome [2]

C[C@@H]1O[C@H](O[C@@H]2[C@H](C)O[C@H](O[C@@H]3[C@H](C)O[C@H](O[C@H]4CC[C@]5(C)[C@@H](CC[C@@H]6[C@H]5C[C@@H](O)[C@]5(C)[C@@H](C7=CC(=O)OC7)CC[C@]65O)C4)C[C@@H]3O)C[C@@H]2O)C[C@H](O)[C@@H]1O
inactive: Potency [11] | outcome [2]

C[C@@H](CN1c2ccccc2Sc2ccccc21)N(C)C
inactive: outcome [3] | outcome [2]
active: Potency [8] 2 µM and 316 nM

C1CCC(C(C[C@@H]2CCCCN2)C2CCCCC2)CC1
inactive: outcome [3]
active: Potency [11] 6.31 µM | Potency [8] 0.501 µM

CO[C@]1(NC(=O)[C@H](C(=O)O)c2ccc(O)cc2)C(=O)N2C(C(=O)O)=C(CSc3nnnn3C)CO[C@H]21
inactive: Potency [11] | outcome [3] | outcome [4] | Potency [5] | Potency [9] | Potency (CP203) | Potency (CP260) | Potency (CP265) | Potency (CP335) | Potency (DFO2036) | Potency (DIV14) | Potency (W2)

O[C@@](CCN1CCCCC1)(c1ccccc1)[C@@H]1C[C@H]2C=C[C@@H]1C2
inactive: Potency [11] | outcome [3]
active: Potency [8] 2 µM
